# High-throughput results (PubChem)
# Hits are enriched below; roughly 8.3% of the tested compounds scored in any of these assays.
# Giardia FBPA inh-1: blocks Giardia fructose-bisphosphate aldolase activity; A8B2U2; purified Giardia FBPA; 290,000 tested, 0.71% active; Potency, µM (series often up to 59.6 µM), for the others: top-dose activity, negative = inhibition, usual class: inhibitors; AID 2451; also: potency is read from the fitted curve at half-maximal effect; nearly all actives have a fitted effect of over 55% in size
# Target sequence (A8B2U2 whole entry, looked up): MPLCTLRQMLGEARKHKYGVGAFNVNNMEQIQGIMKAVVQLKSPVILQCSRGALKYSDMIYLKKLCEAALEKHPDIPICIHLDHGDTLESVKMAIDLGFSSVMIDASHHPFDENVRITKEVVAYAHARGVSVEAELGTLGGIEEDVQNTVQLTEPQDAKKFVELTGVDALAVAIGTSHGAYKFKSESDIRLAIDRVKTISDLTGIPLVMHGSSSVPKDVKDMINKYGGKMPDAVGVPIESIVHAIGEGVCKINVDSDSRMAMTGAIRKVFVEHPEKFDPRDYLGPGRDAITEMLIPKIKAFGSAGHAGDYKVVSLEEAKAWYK
#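 40 nM FBPA preincubated 10 min at RT with compound (up to 57.5 uM final), then substrate plus GAPDH/TPI/NAD/arsenate coupling and diaphorase/resazurin added. Fluorescence read after 20 min at RT, 525/598 nm.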
# FMDV antiviral: foot and mouth disease virus antiviral activity; Potency, µM (highest dose often 57.9 µM), without a hit: at the highest dose activity change, negative = inhibition, usual class: inhibitors; 410,000 tested, 1.2% active; FMDV antiviral cell-based qHTS; calls by dose curve; tested in HEK293T cells; also: read-out not given here; potency is read from the fitted curve at half-maximal effect; nearly all actives have a fitted effect of over 45% in size
# HCMV inh: blocks human cytomegalovirus replication | HFF cells, HCMV-luciferase reporter, 72 h; active compounds read low | activity change, negative = inhibition, % at 57.5 µM | 410,000 tested, 4.5% active | AID 1259415; in the data active = activity change below about -60%; inconclusive = no clear call, values can overlap the other calls; inactive = above about -39%
#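 Screen run at 2 compound doses on HFFs infected with reporter HCMV, MOI 1 PFU/cell. Luciferase activity from cell lysates at 72 h post infection gave inhibition relative to buffer-only and Salinomycin wells.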
# LASV entry inh: Lassa virus entry inhibition. Lassa virus pseudotype entry inhibition, cell reporter. Potency, µM (doses to about 37.9 µM), for inactives: at the top dose activity change, negative = inhibition, most hits filed as inhibitors. 300,000 tested, 1.2% active; calls by dose curve; tested in HEK293 cells; also: potency is read from the fitted curve at half-maximal effect; nearly all actives have a fitted effect of over 50% in size
# HCV inhibitor: blocks hepatitis C virus. Huh7.5.1 HCVcc-Cre infection, luciferase reporter, 44 h. Potency, µM (doses to about 41.8 µM), for inactives: at the top dose activity change, negative = inhibition, usual class: inhibitors. 340,000 tested, 3.4% active. AID 651820; also: potency is read from the fitted curve at half-maximal effect
#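 Cells seeded at 1,000/well and cultured 4 h, then compounds added followed by HCVcc-Cre virus (~0.5 moi). After 44 h further culture, luciferase substrate was added, plates held 15 min at room temperature, and luminescence read for 15 sec.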
# Marburg entry inh: Marburg virus entry inhibition. 300,000 tested, 1.8% active. Marburg virus pseudotyped entry inhibition, cell reporter. AID 540276. Potency, µM (doses to about 37.8 µM), for inactives: at the highest dose activity change, negative = inhibition, most hits filed as inhibitors; calls by dose curve; tested in HEK293 cells; also: potency is read from the fitted curve at half-maximal effect
# Giardia growth: Giardia lamblia growth inhibition; Giardia lamblia trophozoite growth inhibition; shares compounds with Giardia FBPA inh-1; 1,500 tested, 5% active; Potency, µM (highest dose often 57.5 µM), inactives show top-dose activity change, negative = inhibition, actives largely listed as inhibitors;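 also: potency is read from the fitted curve at half-maximal effect; trophozoites exposed to compound for 48 h at 37 °C; nearly all actives have a fitted effect of over 70% in size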
# Mammal cell tox: toxic to mammalian cells in Giardia aldolase counter-screen; shares compounds with Giardia FBPA inh-1; mammalian cell viability counter-screen, qHTS; Potency, µM (top dose mostly 57.5 µM), for inactives: top-dose viability change, negative = toxicity, actives largely listed as inhibitors; 1,500 tested, 4% active; AID 2786;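 also: Chinese hamster ovary cells used as mammalian cytotoxicity surrogate; viability measured as cellular ATP by luminescence; potency is read from the fitted curve at half-maximal effect; compound exposure lasted 48 h before reading; nearly all actives have a fitted effect of over 60% in size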
# Giardia FBPA inh-2: confirmation of Giardia fructose-bisphosphate aldolase inhibitors. AID 2787. shares compounds with Giardia FBPA inh-1. purified Giardia aldolase enzyme activity, qHTS. 1,500 tested, 5% active. Potency, µM (top dose mostly 57.5 µM), inactives show top-dose activity change, negative = inhibition, usual class: inhibitors; also: potency is read from the fitted curve at half-maximal effect; nearly all actives have a fitted effect of over 45% in size
# Rabbit aldolase: blocks rabbit muscle aldolase in Giardia aldolase selectivity test; shares compounds with Giardia FBPA inh-1; Rabbit muscle FBPA enzyme inhibition, selectivity counter-screen; Potency, µM (series often up to 57.5 µM), for inactives: top-dose activity, negative = inhibition, hits mostly inhibitors; 1,500 tested, 4% active; AID 2794; also: potency is read from the fitted curve at half-maximal effect; nearly all actives have a fitted effect of over 60% in size
# Target sequence (P00883 whole entry, looked up): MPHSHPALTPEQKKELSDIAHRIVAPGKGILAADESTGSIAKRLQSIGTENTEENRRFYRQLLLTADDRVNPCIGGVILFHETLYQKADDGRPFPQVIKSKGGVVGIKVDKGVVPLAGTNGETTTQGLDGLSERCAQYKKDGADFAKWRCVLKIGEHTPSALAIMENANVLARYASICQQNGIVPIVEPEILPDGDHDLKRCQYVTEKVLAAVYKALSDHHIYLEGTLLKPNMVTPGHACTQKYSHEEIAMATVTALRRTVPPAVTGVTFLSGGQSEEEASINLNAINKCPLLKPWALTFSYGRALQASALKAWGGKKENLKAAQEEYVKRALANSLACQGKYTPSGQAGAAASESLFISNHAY
# GAPDH counter: GAPDH inhibition flagged for Giardia aldolase hits; AID 2795; 1,500 tested, 6% active; Potency, µM (doses to about 57.5 µM), without a hit: at the highest dose activity change, negative = inhibition, usual class: inhibitors; GAPDH coupling enzyme counterscreen, biochemical, qHTS; shares compounds with Giardia FBPA inh-1; also: potency is read from the fitted curve at half-maximal effect; nearly all actives have a fitted effect of over 55% in size
# Numbers without * were called inactive; ? = inconclusive; nt = no result shown; [ ] = dose if it differs, or a comment. Unless noted, calls follow the shape of the dose curve; as a rule, active = well fitted curve in the direction sought with a large enough effect; inconclusive = small, poorly fitted or top-dose-only effect, or another doubt; inactive = no such curve, though single readings can be large; an effect the other way counts as inactive or inconclusive. % is scaled to controls: 0 for no effect and ±100 for the full control effect.
SMILES,Giardia FBPA inh-1,FMDV antiviral,HCMV inh,LASV entry inh,HCV inhibitor,Marburg entry inh,Giardia growth,Mammal cell tox,Giardia FBPA inh-2,Rabbit aldolase,GAPDH counter
CCN(CC)c1ccc(N=Cc2c(C)[nH]c3ccccc23)cc1,?,-11%,-17,-21%,?,?,5%[38.3 µM],-22%,?,?,?
Cc1c(NN=C(C#N)C#N)c(=O)n(-c2ccccc2)n1C,25µM*,14µM*,-30,-15%,?,28%[46.1 µM],17%,21%,1%,2%,5%
O=C(CCn1c(=O)oc2ccccc21)NCCN1CCc2ccccc2C1,16µM*,5%,43,-6%,-8%,3%,0%[10.4 µM],23%,1%,1%,5%
CC(=O)N1CCC(=NNc2nc3ccccc3[nH]2)CC1,18µM*,14%,-15,0%[46.1 µM],13%,?,?,0%,-10%,-6%,3%
CC1=NN(c2nc3ccccc3[nH]2)C(=O)/C1=C/N(C)C,16µM*,?,nt,?,?,?,40µM*,4.5µM*,3%,-1%,-14%
O=C(O)CCC(=O)N1CCCC1C(=O)O (centres undefined),1%,nt,nt,-1%,nt,-12%,nt,nt,nt,nt,nt
S=c1[nH]nc(-c2ccccn2)n1/N=C/c1c(Cl)cccc1Cl,6.3µM*,-20%,13,?,10%,6%,-9%[38.3 µM],6%,-5%,-9%,-3%
Cc1ccc(S(=O)(=O)N2CCCCC2)cc1NC(=O)COc1ccccc1,nt,-5%,18,-6%[46.1 µM],?,?,nt,nt,nt,nt,nt
O=C1NC(=O)N(c2ccccc2)C(=O)/C1=C\c1ccc([N+](=O)[O-])o1,20µM*,nt,nt,nt,nt,nt,-22%,7%,-26%,-25%,-19%
COC(=O)/C=C1/SC(=NC(=O)c2ccc(OC)cc2)NC1=O,nt,-10%,-15,nt,7%,nt,nt,nt,nt,nt,nt
O=C(C[n+]1ccccc1)Nc1c(Cl)cc(Cl)cc1Cl,13µM*,-9%,?,1%[46.1 µM],6%,14%[46.1 µM],24%,-6%,7%,8%,9%
CCOC(=O)N1CCN(Cc2nc3cc(NC(=O)CC(C)C)ccc3n2C)CC1,-8%,-9%,34,nt,11%,nt,nt,nt,nt,nt,nt
COc1ccc(S(=O)(=O)N2CCCCCC2)cc1C(=O)NCc1ccccc1Cl,nt,6%,-27,?,9%,-1%,nt,nt,nt,nt,nt
Cc1ccc(C)c(OCCOCCN2CCOCC2)c1,2%,13%,-33,3%,1%,3%,nt,nt,nt,nt,nt
CC1CN=C(Nc2cccc3ccccc23)S1 (centres undefined),7%,42%,7,?,-1%,5%,nt,nt,nt,nt,nt
CCC(=O)Oc1c(Sc2ccc(Cl)cc2)c(C)nn1C(C)(C)C,nt,-26%,3,-11%[46.1 µM],nt,-1%[46.1 µM],nt,nt,nt,nt,nt
COc1ccc(NC(=O)c2cc(-c3ccc(F)cc3OC(C)C)n[nH]2)cn1,nt,-30%,-15,nt,nt,nt,nt,nt,nt,nt,nt
O=C(NNc1cccc(Cl)n1)C(F)(F)F,20µM*,1%,-2,27%[46.1 µM],15%,-7%[46.1 µM],?,9%,-13%,-2%,1%
O=C(/C=C/c1ccc(OCc2ccccc2)c(OCc2ccccc2)c1)c1cccnc1,-14%,?,29,-19%,?,-11%,nt,nt,nt,nt,nt
COc1ccc(N2C(=O)NC(=O)/C(=C/c3ccc4c(c3)Cc3ccccc3-4)C2=O)cc1,-13%,nt,nt,nt,nt,nt,nt,nt,nt,nt,nt
CN1CCN(C(=S)NC(=O)c2cccc([N+](=O)[O-])c2)CC1,1.8µM*,-3%,14,nt,16%,nt,-22%[38.3 µM],-16%,-5%,0%,-1%
COc1cc(CCN2C(=O)N[C@@H](c3ccccc3)C(C(C)=O)=C2C)cc(OC)c1OC,5%,nt,nt,nt,nt,6%[14.2 µM],nt,nt,nt,nt,nt
O=C(Nc1nnc(C2=COCCO2)o1)c1ccc(S(=O)(=O)N2CCCC2)cc1,3.5µM*,-14%,?,2%[46.1 µM],10%,3%[46.1 µM],25%[38.3 µM],-4%,-6%,-3%,2%
CC(=O)N1CCc2cc(Br)cc(S(=O)(=O)CCC(=O)N3CCN(c4ccc(F)cc4)CC3)c21,nt,11%,-3,3%[46.1 µM],nt,?,nt,nt,nt,nt,nt
O=C(NNC(=O)c1ccccc1[N+](=O)[O-])c1cnccn1,20µM*,11%,-10,-2%,7%,11%,?,-13%,2%,1%,-4%
SMILES,Giardia FBPA inh-1,FMDV antiviral,HCMV inh,LASV entry inh,HCV inhibitor,Marburg entry inh,Giardia growth,Mammal cell tox,Giardia FBPA inh-2,Rabbit aldolase,GAPDH counter
S=c1[nH]c2cc(Cl)c3cccnc3c2o1,3.5µM*,5%,1,0%[46.1 µM],2%,1%[46.1 µM],-6%[38.3 µM],-15%,?,?,?
Cc1noc(C)c1-c1ccc2ncnc(NCc3cccn3C)c2c1,-2%,nt,nt,nt,nt,nt,nt,nt,nt,nt,nt
O=C(Nc1nc(-c2ccccn2)cs1)c1cccc(-n2cnnn2)c1,5µM*,-15%,-34,nt,?,nt,?,32µM*,1%,-10%,-28%
CC1(C)Cc2sc3c(=O)[nH]c(=S)[nH]c3c2CO1,10µM*,1%,-31,nt,24%,nt,-5%[38.3 µM],5%,-7%,12%,4%
CCCCC/C=C\C/C=C\C/C=C\CCCCC(=O)NCCc1ccc(O)c(O)c1,-3%,nt,nt,nt,nt,nt,nt,nt,nt,nt,nt
Cc1cccc(-n2cc(-c3ccccc3)c3c(NN4CCOCC4)ncnc32)c1,5%,-17%,-30,?,-4%,17%,nt,nt,nt,nt,nt
